Screening results deposited in PubChem BioAssay by several laboratories.
Most compounds without a hit are left out; they make up all but 3.4% or so of the library.
Shn3 3UTR inh: reduction of Shn3 3'UTR firefly luciferase signal, primary screen, Schnurri-3 inhibitor project, cell-based, Clone20 osteoblasts, set 2 | Clone20 osteoblast Shn3 3'UTR firefly luciferase, 24 h | inhibition, % at 12.5 µM | actives 0.52% (n = 360,000) | AID 588674, 2011;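 active = mean inhibition of at least 75% with every replicate also reaching 75%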
TROY signal inh: inhibitors of TROY-driven NF-kB signaling, primary screen, Q293 LMP1-TROYcd cells, NF-kB luciferase, uHTS; Q293 LMP1-TROYcd NF-kB luciferase reporter, 4 h; actives 0.98% (n = 360,000); inhibition, % at 10 µM;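 active = compounds whose plate-normalised and pattern-corrected inhibition of the luciferase reporter signal at the single screening dose is 50% or more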
EBV LMP1 NFkB: EBV LMP1-driven NF-kappaB luciferase reporter inhibitors, primary screen, cell-based, luminescence, single point. LMP1-induced NF-kappaB luciferase reporter cells. inhibition, % at 12.5 µM. actives 0.69% (n = 350,000). AID 504558, 2011; in the data active = inhibition above about 41%
TWEAK Fn14 block: inhibitors of TWEAK-Fn14 signaling, primary screen, luciferase reporter cells, uHTS; TWEAK-stimulated Fn14 reporter cells, luciferase luminescence, 8 h; inhibition, % at 10 µM; actives 2% (n = 360,000); in the data active = inhibition above about 50%
TRPM1 prom inh: inhibitors of MITF-dependent TRPM1 promoter reporter, primary screen, cell-based, SK-MEL-5, single point, luciferase | SK-MEL-5 TRPM1 promoter luciferase, 24 h | inhibition, % at 12.5 µM | actives 0.83% (n = 330,000);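 active = mean inhibition across replicates of 60% or more, whatever share of single replicates reaches that level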
HIF-2a block: HIF-2a reporter inhibitors, primary screen, luminescence, 786-0 RCC cells; AID 624352, 2012; inhibition, % at 18.8 µM; 786-0 RCC cells HIF-2a reporter, luciferase luminescence, overnight; actives 0.72% (n = 360,000);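 active = inhibition of the luminescence signal of 40% or more relative to plate controls, in a single-dose primary screen at 18.75 µM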
A number is an active result.

`CSc1nc(C(C)C)ccc1CNC(=O)CC(C)c1ccccc1` (stereo unspecified) gave Shn3 3UTR inh inactive, TROY signal inh inactive, EBV LMP1 NFkB inactive, TWEAK Fn14 block inactive, TRPM1 prom inh inactive and HIF-2a block inactive.
Screening NC(=O)c1sc2nc3c(c(-c4cccnc4)c2c1N)CCC3 returned Shn3 3UTR inh inactive, TROY signal inh inactive, EBV LMP1 NFkB inactive, TWEAK Fn14 block inactive, TRPM1 prom inh inactive and HIF-2a block inactive.
Cn1c(=O)c(C(=O)Nc2ccccn2)c(O)c2ccccc21 was read as Shn3 3UTR inh inactive, TROY signal inh inactive, EBV LMP1 NFkB inactive, TWEAK Fn14 block 56, TRPM1 prom inh inactive and HIF-2a block inactive.
CC(=N\NC(=O)c1ccc([N+](=O)[O-])cc1)/C(=N/O)C(=O)Nc1ccccc1 was read as Shn3 3UTR inh inactive, TROY signal inh inactive, EBV LMP1 NFkB inactive, TWEAK Fn14 block inactive, TRPM1 prom inh inactive and HIF-2a block inactive.
`Oc1ccccc1N1CCN(c2ncnc3scc(-c4ccccc4)c23)CC1` gave Shn3 3UTR inh inactive, TROY signal inh inactive, EBV LMP1 NFkB inactive, TWEAK Fn14 block 56, TRPM1 prom inh inactive and HIF-2a block inactive.
Screening COC(=O)C(NS(=O)(=O)c1ccc(N2CCCC2=O)cc1)c1ccccc1 (stereo unspecified) returned Shn3 3UTR inh inactive, TROY signal inh inactive, EBV LMP1 NFkB 67, TWEAK Fn14 block inactive, TRPM1 prom inh inactive and HIF-2a block inactive.
`CCCCS(=O)(=O)NC(=O)C1(C)CCN1C(=O)C/C=C/c1ccccc1` (stereo unspecified) gave Shn3 3UTR inh inactive, TROY signal inh inactive, TWEAK Fn14 block inactive and HIF-2a block inactive.
Oc1ccccc1C(Nc1nccs1)c1ccc2cccnc2c1O (stereo unspecified) was read as Shn3 3UTR inh 93, TROY signal inh inactive, EBV LMP1 NFkB inactive, TWEAK Fn14 block inactive, TRPM1 prom inh inactive and HIF-2a block inactive.
CCc1ccc(C(O)c2ncc(-c3ccccc3C(F)(F)F)[nH]2)cc1 (stereo unspecified) was read as Shn3 3UTR inh inactive, TROY signal inh inactive, TWEAK Fn14 block inactive and HIF-2a block inactive.
Screening Cc1nn(CC(=O)OCC(=O)NC(C)c2ccccc2)c(C)c1[N+](=O)[O-] (stereo unspecified) returned Shn3 3UTR inh inactive, TROY signal inh inactive, EBV LMP1 NFkB inactive, TWEAK Fn14 block inactive, TRPM1 prom inh inactive and HIF-2a block inactive.
For COc1ccc(-c2cc(C(F)(F)F)nc(S(=O)(=O)CCCC(=O)Nc3cccnc3Cl)n2)cc1OC the results were Shn3 3UTR inh 96, TROY signal inh inactive, EBV LMP1 NFkB inactive, TWEAK Fn14 block 94, TRPM1 prom inh 79 and HIF-2a block inactive.
For CN(c1ccccc1)S(=O)(=O)c1cccc(NC(=O)c2ccc3ncsc3c2)c1 the results were Shn3 3UTR inh 88.1, TROY signal inh 62.8, EBV LMP1 NFkB inactive, TWEAK Fn14 block 76.1, TRPM1 prom inh inactive and HIF-2a block inactive.
For O=C(NC1CCCC1)C1CCN(S(=O)(=O)c2ccccc2)CC1 the results were Shn3 3UTR inh inactive, TROY signal inh inactive, EBV LMP1 NFkB inactive, TWEAK Fn14 block inactive, TRPM1 prom inh inactive and HIF-2a block inactive.
Screening Cn1c(/C=C/c2ccccc2)nc2ccccc21 returned Shn3 3UTR inh inactive, TROY signal inh inactive, EBV LMP1 NFkB 47, TWEAK Fn14 block 83, TRPM1 prom inh inactive and HIF-2a block inactive.
For Cc1c(C(=O)NCC2COc3ccccc3O2)oc2ccc(S(=O)(=O)N3CC(C)CC(C)C3)cc12 (stereo unspecified) the results were Shn3 3UTR inh inactive, TROY signal inh inactive, EBV LMP1 NFkB inactive, TWEAK Fn14 block inactive, TRPM1 prom inh inactive and HIF-2a block inactive.
`O=C(Nc1ccc(S(=O)(=O)Nc2cnc3ccccc3n2)cc1)c1ccc([N+](=O)[O-])cc1Cl` gave Shn3 3UTR inh inactive, TROY signal inh inactive, EBV LMP1 NFkB inactive, TWEAK Fn14 block inactive, TRPM1 prom inh inactive and HIF-2a block inactive.
c1ccc(C2=NNC(=NC3CC3)SC2)cc1 was read as Shn3 3UTR inh inactive, TROY signal inh inactive, EBV LMP1 NFkB 47.6, TWEAK Fn14 block 63.3, TRPM1 prom inh inactive and HIF-2a block inactive.
Screening O=C(NCc1cccnc1)C(=O)Nc1ccc2c(c1)OCO2 returned Shn3 3UTR inh inactive, TROY signal inh inactive, EBV LMP1 NFkB inactive, TWEAK Fn14 block inactive, TRPM1 prom inh inactive and HIF-2a block inactive.
For COc1cc(C(CCN2CCCCC2)c2c(OC)cc(OC)c3c(-c4ccccc4)cc(=O)oc23)cc(OC)c1OC (stereo unspecified) the results were Shn3 3UTR inh inactive, TROY signal inh inactive, EBV LMP1 NFkB inactive, TWEAK Fn14 block inactive, TRPM1 prom inh 85 and HIF-2a block inactive.
`COc1ccc(/C=C2\SC(=S)N(CCCC(=O)NNC(=O)c3ccccc3O)C2=O)cc1` gave Shn3 3UTR inh inactive, TROY signal inh inactive, EBV LMP1 NFkB inactive, TWEAK Fn14 block inactive, TRPM1 prom inh 92 and HIF-2a block 90.
`O=c1cc(-c2ccc(O)c(O)c2)oc2ccc3ccccc3c12` gave Shn3 3UTR inh inactive, TROY signal inh 78, EBV LMP1 NFkB 52, TWEAK Fn14 block 92, TRPM1 prom inh 88 and HIF-2a block inactive.
Screening O=C(NC1CCCCC1)C1(S(=O)(=O)c2ccc(Cl)cc2)CC1 returned Shn3 3UTR inh inactive, TROY signal inh inactive, EBV LMP1 NFkB inactive, TWEAK Fn14 block inactive, TRPM1 prom inh inactive and HIF-2a block inactive.
For Cc1ccc(/C=C2\SC(=S)N(CCCC(=O)Nc3ccccc3C(=O)O)C2=O)cc1 the results were Shn3 3UTR inh inactive, TROY signal inh 83, EBV LMP1 NFkB inactive, TWEAK Fn14 block 84, TRPM1 prom inh inactive and HIF-2a block 87.
`OCCNc1ncnc2c1c(-c1ccccc1)c(-c1ccccc1)n2Cc1ccco1` gave Shn3 3UTR inh inactive, TROY signal inh inactive, EBV LMP1 NFkB inactive, TWEAK Fn14 block inactive, TRPM1 prom inh inactive and HIF-2a block inactive.
Screening CCC1CSC(Nc2ccc(C(=O)/C=C/c3ccc(OC)c(OC)c3)cc2)=N1 (stereo unspecified) returned Shn3 3UTR inh 87, TROY signal inh inactive, EBV LMP1 NFkB inactive, TWEAK Fn14 block 74, TRPM1 prom inh inactive and HIF-2a block inactive.
For O=S1(=O)N[C@H](Cc2ccccc2)COc2cc(N3CCC[C@@H]3CO)ccc21 the results were TROY signal inh inactive, TWEAK Fn14 block inactive and HIF-2a block inactive.
Screening O=C(Nc1nc(-c2ccccn2)cs1)c1ccccc1-n1cnnn1 returned Shn3 3UTR inh 95, TROY signal inh inactive, EBV LMP1 NFkB inactive, TWEAK Fn14 block inactive, TRPM1 prom inh 65 and HIF-2a block inactive.
Screening CCOC(=O)CCC(=O)Nc1ncnc2c1C(c1ccccc1)c1c(ccc3ccccc13)O2 (stereo unspecified) returned Shn3 3UTR inh inactive, TROY signal inh inactive, EBV LMP1 NFkB inactive, TWEAK Fn14 block inactive, TRPM1 prom inh inactive and HIF-2a block inactive.
